In PubChem BioAssay (NCI) one finds growth inhibition data, which are given here for eight compounds.

The nature of the assay: NCI Yeast Anticancer Drug Screen. Data for the wt2 strain (AID 169).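 Also: 0% = growth of vehicle-treated yeast cultures.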 The following applies: S. cerevisiae wt2 strain growth inhibition, hits give high values. As to the method: Growth inhibition of yeast strains with defined genetic alterations is measured as a screen for potential anti-cancer activity. Selected strains with alterations in DNA damage repair or cell cycle control were exposed to compounds and growth inhibition was measured relative to vehicle treated controls. The strain used in this assay is wt2

Compounds without any hit were thinned out: in the full panel of roughly 79,000, 15% have a hit. Unmarked numbers belong to inactive results. Activity calls are given as the source filed them. Rule as the data show it: active = growth inhibition above about 70%; inactive = the rest.

Turning to `COC(=O)c1oc([N+](=O)[O-])c(Cl)c1Cl`, the growth inhibition is, setting by setting: (at 1.2 µM) 64%; (at 3.7 µM) 51%; (at 11.0 µM) 74% (active); (at 33.0 µM) 99% (active); (at 100.0 µM) 99% (active).
In the case of `CCN(CC)CC(O)c1cc(-c2ccc(Cl)cc2)nc2c(-c3ccccc3)cccc12` (stereo not given), the growth inhibition (at 1.2 µM) is -2%; the growth inhibition (at 3.7 µM) is -4%; the growth inhibition (at 11.0 µM) was 99% (active); the growth inhibition (at 33.0 µM) is 98% (active); the growth inhibition (at 100.0 µM) was 94% (active).
On the same counts, the results for `Cc1ccccc1NC(=O)Cc1csc(N/N=C2\NC(=O)/C(=C/c3cccc([N+](=O)[O-])c3)S2)n1` are 2%, 3%, 5%, 17% and 46%.
With `CCC(NC(C)c1ccccc1)C(=O)c1ccc(OCc2ccccc2)c(OCc2ccccc2)c1` (stereo not given), the growth inhibition runs as follows: (at 1.2 µM) -12%; (at 3.7 µM) -12%; (at 11.0 µM) -13%; (at 33.0 µM) -7%; (at 100.0 µM) -6%.
As for `O=[N+]([O-])c1cccc2nc3ccccc3c(NCCc3cccc[n+]3[O-])c12`, the growth inhibition is, setting by setting: (at 1.2 µM) 1%; (at 3.7 µM) 3%; (at 11.0 µM) 14%; (at 33.0 µM) 35%; (at 100.0 µM) 79% (active).
Turning to `CCCCCCCCCCCCCCCCCCNC(=S)/N=C\C1=C(O)c2ccccc2C1=O`, the growth inhibition (at 1.2 µM) is -2%; the growth inhibition (at 3.7 µM) was -2%; the growth inhibition (at 11.0 µM) was 1%; the growth inhibition (at 33.0 µM) is 13%; the growth inhibition (at 100.0 µM) is 36%.
As for `N#C/C(=C1C=C(Br)/C(=N\O)C=C\1Cl)c1cccc2ccccc12`, the growth inhibition (at 1.2 µM) was 0%; the growth inhibition (at 3.7 µM) was 7%; the growth inhibition (at 11.0 µM) was 87% (active); the growth inhibition (at 33.0 µM) was 90% (active); the growth inhibition (at 100.0 µM) was 97% (active).
On the same counts, the results for `CCCCCCSc1nc(COC(=O)NC)c(COC(=O)NC)n1C` are -3%, -14%, -4%, 33% and 99% (active).
